Experimental data from PubChem BioAssay AID1851 (National Center for Advancing Translational Sciences (NCATS), 2009).
In all, about 16,000 compounds went through this assay and about 5,700 (36%) were called active. Another 24% or so got no clear call; they are omitted. This is one part of the list. A number with no mark means an inactive call. The call rests on the fitted dose curve; in most records, active means well fitted curve in the direction sought with a large enough effect; inconclusive means small, poorly fitted or top-dose-only effect, or effect the other way; inactive means no such curve, though single readings can be large or run the other way.

Molecular target: Cytochrome P450 1A2 (Homo sapiens) (UniProt P05177)
Sequence (P05177 whole entry, looked up): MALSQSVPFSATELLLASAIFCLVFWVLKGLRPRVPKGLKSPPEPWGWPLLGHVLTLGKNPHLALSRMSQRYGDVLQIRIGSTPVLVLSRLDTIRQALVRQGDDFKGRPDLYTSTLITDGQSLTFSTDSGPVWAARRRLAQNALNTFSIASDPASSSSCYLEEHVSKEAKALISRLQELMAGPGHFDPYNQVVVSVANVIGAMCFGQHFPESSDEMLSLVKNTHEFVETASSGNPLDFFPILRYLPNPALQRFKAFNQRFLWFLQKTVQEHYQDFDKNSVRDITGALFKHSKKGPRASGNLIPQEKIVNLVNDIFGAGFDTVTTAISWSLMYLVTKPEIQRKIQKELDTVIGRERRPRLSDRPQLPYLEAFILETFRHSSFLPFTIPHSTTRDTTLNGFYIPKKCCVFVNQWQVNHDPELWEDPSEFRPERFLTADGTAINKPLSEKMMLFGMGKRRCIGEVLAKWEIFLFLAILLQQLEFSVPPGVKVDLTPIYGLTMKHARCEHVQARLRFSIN
Experiment: Cytochrome panel assay with activity outcomes
Conditions: recombinant CYP, pro-luciferin dealkylation, luminescence, p450-cyp1a2; series mostly up to 57.1 µM; activity, negative = inhibition: at the top concentration
On the % scale 0 is the no-effect control and ±100 the full control effect.

Row | Structure (SMILES) | activity, negative = inhibition | AC50
1 | CCCn1nc2cc(C(=O)NC3CCCc4ccccc43)ccc2c1OCC (stereo not drawn) | -25.1% | 
2 | Cc1[nH]n(C(C)(C)C)c(=O)c1Sc1ccccc1 | 14.3% | 
3 | CO/N=C(\C)CCN1CCCc2nc(C)c(C)cc21 | 2.07% [at 11.4 µM] | 
4 | COCC(=O)N1CCC[C@@]2(CCN(Cc3ccccc3OC)C2)C1 | 6.76% | 
5 | N=C(N)SCCc1ccc(CCSC(=N)N)cc1 | -3.85% | 
6 | CCn1nnnc1SCC(=O)NC1CCCC1 | -18% | 
7 | CCOC(=O)C1=C(N)n2c(s/c(=C\c3ccco3)c2=O)=C(C(=O)OCC)C1c1ccco1 (stereo not drawn) | -56% | 
8 | CC(C)(C)NC(=O)C(c1ccccn1)N(C(=O)C1CSC(=O)C1)c1ccc(F)cc1 (stereo not drawn) | 2.02% | 
9 | O=C1CCC(c2ccc(-n3ccnc3)cc2)=NN1 |  | 0.158 µM (active)
10 | COc1ccc2c(c1)Cc1cc(N=[N+]([O-])c3ccc4c(c3)Cc3cc(OC)ccc3-4)ccc1-2 |  | 1.58 µM (active)
11 | Cc1nc(NS(=O)(=O)c2ccccc2C)c2c3c(sc2n1)CCC3 |  | 3.16 µM (active)
12 | Cn1cccc1C(=O)N1CCC[C@@]2(CCN(c3ccncc3)C2)C1 |  | 12.6 µM (active)
13 | CCNc1ncc2ncc(=O)n(C3CC3)c2n1 |  | 3.16 µM (active)
14 | CCCC[C@H]1C[C@@H]1[C@@H]1N(P(=O)(c2ccccc2)c2ccccc2)[C@](CO)(c2ccccc2)CC12CC2 | -20.5% | 
15 | Cc1nnc(-c2cnn(-c3ccccc3)c2N)n1Cc1ccccc1 |  | 14.1 µM (active)
16 | CN(Cc1ccco1)c1nc(-c2ccoc2)nc2ccccc12 |  | 0.398 µM (active)
17 | COC(=O)Cc1c(C)nc2nc(NCc3ccccc3OC)[nH]n2c1=O | -20.2% | 
18 | CC1=C(C(=O)Nc2ccccc2)C(c2ccco2)NC(=S)N1 (stereo not drawn) | -11.4% | 
19 | FC(F)(F)c1cc(CN2CCCC3(CCNCC3)C2)cc(C(F)(F)F)c1 | -20.7% | 
20 | O=S(=O)(c1ccccc1)N1CCC2(CCCN(c3cccc(-c4ccccc4)c3)C2)CC1 | 1.5% | 
21 | C[C@]12CC3CC(N)(C1)C[C@@](C)(C3)C2 | -0.566% | 

Row | Structure (SMILES) | activity, negative = inhibition | AC50
22 | CN(C)CCNc1ccccn1 | -5.87% [at 11.4 µM] | 
23 | O=C(CC(c1ccccc1)c1ccccc1)Nc1ccc2c(c1)OCCO2 |  | 10 µM (active)
24 | NC(=NCCC[C@H](N)C(=O)O)NO | -1.24% | 
25 | CCC(Sc1ncccc1C(=O)O)C(=O)N1CCOCC1 (stereo not drawn) | 15.3% | 
26 | COC(=O)C1C(O)=C(C=NCc2ccccc2)C(=O)CC1(C)C (stereo not drawn) | -9.45% | 
27 | CN(Cc1ccco1)c1cc(-c2ccccc2Cl)ncn1 |  | 2.51 µM (active)
28 | CCOC(=O)CSC1=C(C#N)C(c2sccc2C)CC(=O)N1 (stereo not drawn) |  | 20 µM (active)
29 | COc1ccc2[nH]cc(C=O)c2c1 |  | 7.08 µM (active)
30 | Cc1ccc(NC(=O)NNC(=O)C2CC(c3cccnc3)=NO2)cc1 (stereo not drawn) | -39.7% | 
31 | C=N[C@H](C(=O)N[C@@H]1C(=O)N2[C@@H]1SC(C)(C)[C@@H]2C(=O)O)c1ccccc1 | -11.1% [at 25.6 µM] | 
32 | c1ccc(-c2ccc(N3CCCC4(CCNCC4)C3)cc2)cc1 |  | 10 µM (active)
33 | COc1cccc(-c2cc(C(=O)N/N=C/c3ccc(OC)c(COC(C)=O)c3)c3ccccc3n2)c1 | -28.3% | 
34 | Cn1c(=O)c2c(n(Cc3ccccc3)c1=O)NC(=O)C2CC(=O)NCc1cccc(Cl)c1 (stereo not drawn) | 15.8% | 
35 | CC(C)(C)N1C(=O)[C@H]2[C@H]3[C@H](O)[C@H](O)C/C(=N/OC[C@@H](O)COCc4ccco4)[C@@H]3CC[C@@H]2C1=O | 4.56% [at 11.4 µM] | 
36 | CCCCC(=O)Nc1ccc(C)c(O)c1 |  | 3.55 µM (active)
37 | CCOC(=O)c1oc2ccccc2c1NC(=O)c1cc(OC)cc(OC)c1 |  | 0.794 µM (active)
38 | Cc1noc(NS(=O)(=O)c2ccc(NC(=O)CC34CC5CC(CC(Br)(C5)C3)C4)cc2)c1C | 0.211% | 
39 | COCCNc1nc(-c2ccc(N(C)C)cc2)nc2ccccc12 |  | 0.631 µM (active)
40 | O=C(NCc1ccccc1)c1sc(=S)n2c1[nH]c(=O)c1ccccc12 |  | 8.91 µM (active)
41 | C=CCn1cc(/C=N\NC(=O)c2cc3c(ccc4ccccc43)o2)c2ccccc21 |  | 1 µM (active)
42 | C[N+]1(CCCC[N+]2(C)CCCCCCC2)CCCCCCC1 | -10.4% [at 2.29 µM] | 

Row | Structure (SMILES) | activity, negative = inhibition | AC50
43 | CSc1nc(C)c2c(n1)N(c1ccc(C(C)C)cc1)CC2 |  | 2 µM (active)
44 | O=C1CCCN1c1ccc(S(=O)(=O)Oc2cccc(Cl)c2)cc1[N+](=O)[O-] |  | 15.8 µM (active)
45 | COc1ccc2c(c1)CCC1C2CC[C@]2(C)[C@H](NCCCCCCN3C(=O)C=CC3=O)CC[C@@H]12 (stereo partly drawn) | -3.41% | 
46 | CCOc1ccc2nc(NC(=O)c3ccc(S(=O)(=O)N4CCOCC4)cc3)sc2c1 | -13.6% | 
47 | Cc1cc(NC(=O)CSc2nc3ccsc3c(=O)n2CCCCC(=O)O)no1 | -3.12% | 
48 | CCOC(=O)CSc1nnc(NC(=O)c2cccc(S(=O)(=O)N3CCCCCC3)c2)s1 | 5.01% | 
49 | O=C1S/C(=C/c2ccc(N3CCOCC3)o2)C(=O)N1Cc1ccc(F)cc1 |  | 3.55 µM (active)
50 | O=C(O)[C@@H]1[C@@H](C(=O)NCc2ccncc2)[C@@H]2C=C[C@@H]1O2 |  | 5.01 µM (active)
51 | Cn1c(CN2CCCC2)nc2cc(NC(=O)C3CCCCC3)ccc21 | 4.54% | 
52 | CCNC(=O)CSc1nnc(C2CC2)n1-c1ccccc1 | 1% | 
53 | CCCCCn1c(=O)c(C(=O)c2ccccc2)nc2ccccc21 |  | 0.708 µM (active)
54 | COC(=O)N1CCC2(CC1)CCN(c1ccncc1)CC2 | 0.475% | 
55 | O=C(c1csnn1)N1CCC2(CC1)CCN(c1ccncc1)CC2 | -4.22% | 
56 | CC[C@H](CO)NCCN[C@@H](CC)CO | -2.46% [at 25.6 µM] | 
57 | CN(C)c1nc(-c2ccccc2C(F)(F)F)nc2ccccc12 |  | 0.251 µM (active)
58 | O=C(NNC(=S)NCc1ccco1)c1ccc(Cl)s1 |  | 22.4 µM (active)
59 | Cc1c(Cl)cccc1NC(=O)C[C@H]1Sc2ccccc2NC1=O | -23.2% [at 2.29 µM] | 
60 | Cc1ccc(C(c2nnnn2CC2CCCO2)N2CCN(C(=O)c3ccco3)CC2)cc1 (stereo not drawn) | -19.2% | 
61 | Cc1cccc(C(=O)NNC(=O)C(=O)NC(C)(C)C)c1 | -1.15% | 
62 | CCOC(=O)CSc1n[nH]c(NC(=O)c2cccc(C)c2)n1 |  | 15.8 µM (active)
63 | CN(C)C=Nc1ccc2nn(-c3ccccc3)nc2c1 |  | 0.708 µM (active)
